Screening results from PubChem BioAssay.
An excerpt weighted towards active compounds, which were near 4.6% of everything screened.
tim10-1 inh: tim10-1 yeast growth inhibition | S. cerevisiae tim10-1 ts strain growth, BacTiter-Glo, 24 h | inhibition, % at 20 µM | 330,000 compounds, 2.2% hits | AID 463190;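 active means inhibition of at least 40%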;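 further: mutant grown at 25 °C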
tim23-1 inh: inhibits growth of tim23-1 mutant yeast. S. cerevisiae tim23-1 growth, BacTiter-Glo luminescence, 24 h. inhibition, % at 20 µM. 330,000 compounds, 1.3% hits;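 active means growth inhibition of the mutant yeast at or above 50%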;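 further: temperature-sensitive mutant grown at 25 °C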
SKKanGAS inh: inhibitors of SKKanGAS S. pyogenes growth in kanamycin (SK-promoter or general growth effect); BacTiter-Glo, 6 h; inhibition, % at 7.5 µM; 300,000 compounds, 1.3% hits; AID 1662;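 active means mean replicate score, as percent of positive control median, at least 50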;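 further: strain carries kanamycin resistance gene driven by streptokinase promoter and grows in 40 µg/ml kanamycin; loss of luminescence reflects streptokinase promoter inhibition or plain growth inhibition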
NALP3 yeast inh: NALP3 inhibition in yeast. Yeast reconstituted NLRP3/ASC/caspase-1, beta-gal luminescence, 24 h. inhibition, % at 10 µM. 330,000 compounds, 0.39% hits. AID 2825;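 active means inhibition of 50% or more; inactive means inhibition below 50%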
TIM10 inh: growth inhibitors of TIM10 yeast strain. S. cerevisiae TIM10 strain growth, BacTiter-Glo luminescence, 24 h. inhibition, % at 10 µM. 330,000 compounds, 1.4% hits. AID 463195;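 active means inhibition of 40% or more at the single tested concentration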;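 further: wild-type TIM10 isogenic control strain grown at permissive 25 °C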
PfHsp90 set2: growth inhibition of yeast expressing Plasmodium Hsp90. inhibition, % at 9.4 µM. S. cerevisiae expressing PfHsp90, BacTiter-Glo ATP, 48 h; yeast lacking PDR1 and PDR3 efflux regulators. 310,000 compounds, 0.32% hits. AID 504621;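 active means every replicate shows inhibition above about 80%, whatever the replicate mean, limit read from the data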
tim10 confirm: TIM10 yeast growth inhibition, confirmed; shares compounds with TIM10 inh; S. cerevisiae tim10 strain growth, BacTiter-Glo luminescence, 24 h; inhibition, % at 10 µM; 4,600 compounds, 63% hits; AID 463215;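 active means inhibition of yeast growth at or above a set limit in either of two replicates at 10 µM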; further: this counterscreen used the strain with wild-type TIM10
Hits are given with their value; . = inactive; / = not tested or not shown.

SMILES | tim10-1 inh | tim23-1 inh | SKKanGAS inh | NALP3 yeast inh | TIM10 inh | PfHsp90 set2 | tim10 confirm
CC(=O)Nc1sc2c(c1-c1nc3ccccc3s1)CN(C(C)C)CC2 | . | . | / | . | 64.6 | . | .
O=S(=O)(c1ccccc1)N1CCN(Cc2cccc(Br)c2)CC1 | . | . | . | . | . | / | /
N/C(=N\OC(=O)c1ccc2ccccc2c1)c1ccccc1Cl | . | . | . | . | 84 | 100 | 85
CCc1ccccc1NC(=S)NCCSc1ccc(Cl)cc1 | . | . | 50 | . | 55 | . | 40
Cc1cc(Nc2ccc(Br)cc2)nc(-c2ccccc2O)n1 | . | . | . | . | 43 | . | 49
CCOC(=O)c1cnc2c(OC)cccc2c1N1CCN(c2ccccc2OC)CC1 | . | . | . | . | 42 | . | .
CCOC(=O)C1=CN(Cc2ccco2)S(=O)(=O)NC1CC (stereo unspecified) | . | . | / | / | . | . | /
CCCCCn1c(CCNC(=O)c2cccs2)nc2ccccc21 | . | . | . | . | 41 | . | .
N/C(=N\OC(=O)c1ccc2ccccc2c1)c1ccccn1 | . | . | . | . | 45 | . | 51
CSC1=C(C#N)C(=O)NC(c2ccc(Cl)cc2)S1 (stereo unspecified) | . | . | . | . | 46 | . | .
NS(=O)(=O)c1ccc(NNC(=O)c2ccccc2C(=O)O)cc1 | . | . | . | . | . | . | /
CCN(CC)c1ccc(/C=N/NC(=S)NC)c(O)c1 | . | . | . | . | . | . | /
O=C(COC(=O)CCc1nc2ccccc2s1)NCc1ccco1 | . | . | . | . | . | . | /
Nc1cccc(NP(=O)(c2ccccc2)c2ccccc2)c1 | . | . | . | . | . | . | /
CCCc1cc(C(=O)N2CCN(c3ccccc3C)CC2)cs1 | . | . | . | . | 40.0 | / | 35.9
COc1ccc2[nH]c3c(c2c1)CCNC3c1ccc([N+](=O)[O-])o1 (stereo unspecified) | . | . | . | . | 41 | . | 54
CC(C)c1ccc(CN(C)C(=O)c2ccc(S(=O)(=O)NCc3ccco3)cc2)cc1 | . | . | / | . | . | . | /
CC(=O)c1ccc(OC(=O)N(c2ccccc2)c2ccccc2)cc1 | . | . | . | . | 63 | . | .
COc1ccc(C(=O)NCCS(=O)(=O)NC2CCCC2)cc1 | . | . | . | . | 41 | . | .
COc1ccccc1CNC(=O)C(=O)Nc1ccc(C(=O)N2CCC(C)CC2)cc1 | . | . | . | . | . | . | /
CC(=O)Oc1ccc(C(=O)N2c3ccccc3NC(=O)C2C)cc1 (stereo unspecified) | . | . | . | . | . | . | /
CCN(CC)S(=O)(=O)c1ccc(NC(=O)C2COc3ccccc3O2)cc1 (stereo unspecified) | . | . | . | . | 40 | . | 35
Oc1ccc(N=Nc2c(O)ccc3ccccc23)cc1 | . | . | . | . | 54 | 127 | 65
c1ccc(N2CCCCC2)c(Nc2nc3ccccc3n3cnnc23)c1 | . | . | . | . | . | . | /
CC1=CCC2C(=O)N(c3ccc(OC(=O)c4ccco4)cc3)C(=O)C2C1 (stereo unspecified) | . | . | . | . | . | . | /
SMILES | tim10-1 inh | tim23-1 inh | SKKanGAS inh | NALP3 yeast inh | TIM10 inh | PfHsp90 set2 | tim10 confirm
Cc1ccc(C(=O)NCC(c2ccc(F)cc2)N2CCOCC2)cc1S(=O)(=O)N1CCOCC1 (stereo unspecified) | / | / | / | / | / | . | /
COc1ccc(/C=C2\SC(=O)N(CCNC(=O)Cn3cnnn3)C2=O)cc1 | . | . | . | . | . | . | /
O=C(/C=C1\NC2(CCCC2)Cc2ccccc21)C(=O)N/N=C/c1ccc(O)c(O)c1 | . | . | . | . | . | . | /
COc1cc(OC)cc(-c2nc3ccccc3c(=O)n2OC(=O)c2ccccc2C)c1 | . | . | . | . | 48 | . | .
Brc1ccc(C2C3=C(Nc4ncnn42)c2ccccc2OC3c2ccncc2)cc1 (stereo unspecified) | . | . | 88 | . | . | . | /
Cc1ccc2nc(-c3cccc(S(=O)(=O)N4CCCC4)c3)cn2c1 | . | . | . | . | . | . | /
Cc1ccc(NC(=O)Cn2nnc3ccccc3c2=O)cc1C | . | . | . | . | . | / | /
Cc1ccc(/C=N/n2c(C)nc3ccccc3c2=O)o1 | . | . | . | . | . | . | /
O=C(ONc1ccc(N=NC(=O)c2ccccc2O)cc1)c1ccccc1 | . | . | . | . | 41.9 | . | .
CC(C)C[C@H]1CNC(=S)N1CC1CCN(CCCCc2ccccc2)CC1 | / | / | / | / | / | . | /
O=c1[nH]cnc2ncc(-c3ccc(O)cc3)nc12 | . | . | . | . | 40.7 | . | .
COc1cccc(/C=N/NC(N)=S)c1OCc1cccc(Cl)c1 | . | . | . | . | 45.6 | . | 47.8
O=C(Nc1ccnn1C1CCN(C(=O)c2cnsn2)CC1)c1cccc(F)c1 | . | . | . | . | . | . | /
Cc1ccc(C)c(NC(=S)N/N=C/C(C)c2ccccc2)c1 (stereo unspecified) | . | . | . | . | 48.9 | . | .
O=C(COc1cccc(NC(=O)c2cccc([N+](=O)[O-])c2)c1)c1ccc(Br)cc1 | . | . | . | . | 42.2 | . | 30.9
CC(C)(C)C(=O)Nc1nnc(SCC(=O)NC2CCCC2)s1 | . | . | . | . | . | . | /
O=C(NCCS(=O)(=O)N1CCN(c2ccccc2F)CC1)c1cccc(Br)c1 | . | . | . | . | . | . | /
CC(=O)/C(=C/c1ccc(N(C)C)cc1)C(=O)c1ccccc1 | . | . | . | . | 41 | . | .
O=C(Nc1nc(-c2cccs2)cs1)c1cccc(S(=O)(=O)N2CCCCC2)c1 | . | . | . | . | 42 | . | 31
C/C(=N\OCC(=O)N/N=C/c1ccc(C)cc1O)c1cccs1 | . | . | . | . | 53 | . | .
c1ccc2c(c1)NC1(CCCCCC1)n1c-2nc2ccccc21 | . | . | . | . | 42.0 | . | .
CCOc1ccccc1NC(=O)CCNS(=O)(=O)c1cccc2nonc12 | . | . | . | . | . | . | /
COc1ccc(NC(=O)c2ccccc2F)cc1Cl | . | . | . | . | . | . | /
O=C(Nc1ccccc1)Nc1cccc(Cl)c1Cl | . | . | . | . | 44.7 | . | .
CCCCNc1c(-c2ccc(OC)c(SC3CCCCC3)c2)nc2ccc(Cl)cn12 | . | . | / | . | . | . | /
CC(=O)C1=C(C)Nc2ncnn2C1c1ccccc1 (stereo unspecified) | . | . | . | . | . | . | /
Fc1ccccc1C1CC(c2ccco2)=Nc2ccccc2S1 (stereo unspecified) | . | . | . | . | . | . | /
N#CCCN(C(=O)COC(=O)c1cc2ccccc2oc1=O)c1ccccc1 | . | . | / | . | . | . | /
CC(=O)NC(c1cc(Cl)c2cccnc2c1O)C(C)C (stereo unspecified) | . | . | / | . | . | . | /
O=C(CSc1ccc(-c2cccnc2)nn1)Nc1ccc(F)cc1 | . | . | . | . | . | . | /
